# Measurements from PubChem BioAssay AID602125 (The Scripps Research Institute Molecular Screening Center, 2011).
# Among all 1,300 compounds or so, about 110 (8.5%) were called active. No stated cut-off is given here; in the data, active means inhibition above about 6.5%; inactive means the rest. A selection follows.
# Assay: GFP fluorescence inhibitors and quenchers, artefact control for Rin1-Abl interaction inhibitor project, biochemical (AID 602125);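 further: ABL1-eGFP fusion protein alone without its partner RIN1-SBP; 0% = protein with vehicle and 100% = wells lacking protein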
# Details: inhibitors/quenchers counterscreen, at 6.75 µM, active compounds read high
row,Structure (SMILES),inhibition
1,NC1=CC(=O)C(=O)c2cccnc21,8.89% (active)
2,O=C(Nc1ccc(OC(F)(F)F)cc1)c1ccc2c(c1)no[n+]2[O-],0.62% (inactive)
3,CSc1ncnc2c1ncn2CC(=O)C1CCC2C3CCC4=CC(=O)CCC4(C)C3CCC12C (stereo not given),0.43% (inactive)
4,Cc1cccc(N(C)C(=O)CN2C(=O)COc3ccc(S(=O)(=O)N4CCCCCC4)cc32)c1,-2.16% (inactive)
5,Cc1nn(-c2ncc(C(F)(F)F)cc2Cl)c(=O)n1-c1ccccc1,-0.58% (inactive)
6,OC[C@@H]1CN(Cc2ccc(Cl)cc2)C[C@H](n2cnc3c(NCc4ccncc4)ncnc32)O1,0.89% (inactive)
7,O=C(CC1SCCNC1=O)Nc1ccc(Cl)cc1 (stereo not given),0.84% (inactive)
8,Cc1c(CC(=O)N2CCN(C(=O)C3COc4ccccc4O3)CC2)c(=O)oc2c(O)c(O)ccc12 (stereo not given),21.4% (active)
9,C#CCOCCOCCOCCNc1nc(N2CCN(C(=O)C(Cc3ccc(O)cc3)n3cc(C(N)CC(C)C)nn3)CC2)nc(N2CCN(C(=O)C(Cc3ccc(O)cc3)n3cc(C(N)C(C)CC)nn3)CC2)n1 (stereo not given),-1.04% (inactive)
10,C=CCn1cc(C(=O)NCc2ccc(Cl)cc2)c(=O)c2cc(S(=O)(=O)N(CC)CC)ccc21,-0.53% (inactive)
11,O=c1c2c(nc3n1CCCCC3)sc1c(O)cccc12,0.41% (inactive)
12,COC(=O)c1ccc(COC(=O)C2CCN(S(=O)(=O)c3c(Cl)cccc3Cl)CC2)o1,1.86% (inactive)
13,CN(Cc1c(F)cccc1Cl)C(=O)CNC(=O)c1ccc2c(c1)OCO2,0% (inactive)
14,CCCn1c(N)c(C(=O)CSc2nnc(-c3cccnc3)n2-c2ccc(C)cc2C)c(=O)[nH]c1=O,-2.86% (inactive)
15,Oc1c(CN2CCN(c3ccc(F)cc3)CC2)cc(Cl)c2cccnc12,1.29% (inactive)
16,Cc1cc(NC(=O)CSCC(=O)NC(C)c2ccccc2)no1 (stereo not given),0.79% (inactive)
17,CC(=O)Nc1ccc(CN2CCC(Oc3ccc(C(=O)N4CCCC4)cc3)CC2)cc1,-0.82% (inactive)
18,Cc1ccc(C(NC(=O)C2CCN(CCOc3ccc(Cl)cc3Cl)CC2)c2ccccn2)cc1 (stereo not given),-1.38% (inactive)
19,CC(C)CNS(=O)(=O)c1ccc(C(=O)Nc2ccc3c(c2)OCO3)cc1,-1.46% (inactive)
20,O=c1cc(CO)oc(CN2CCC(Cc3ccccc3)CC2)c1O,0.68% (inactive)
21,CCc1cc2c(N3CCN(c4nnc(CC)s4)CC3)ncnc2s1,-3.38% (inactive)
22,CCOC(=O)CN(C(=O)COc1nc(C)cc(C)c1C#N)c1ccc(Cl)cc1,-1.77% (inactive)
23,Oc1cccc2cc(-c3ccncc3)cnc12,11.6% (active)
24,C=CCn1c2ccccc2c2nnc(SCc3[nH]c(=O)[nH]c3C(=O)CCCCC(=O)OCC)nc21,0.3% (inactive)
25,CC(OC(=O)c1ccccc1NCCO)C(=O)Nc1ccnn1C(C)C (stereo not given),0.13% (inactive)
26,Cc1cc2ccccc2n1CCNC(=O)COc1ccc2ccccc2c1,0.81% (inactive)
27,COc1ccc(CNC(=O)c2cc(C(=O)C3CC3)c[nH]2)cc1,0% (inactive)
28,CCOc1ccc(S(=O)(=O)N2CCCCC2)cc1NC(=O)CN1CCCC1c1cccs1 (stereo not given),-2.43% (inactive)

row,Structure (SMILES),inhibition
1,CCOC(=O)N1CCC(c2cc(=O)n(-c3ccccc3)[nH]2)CC1,-3.53% (inactive)
2,O=C(NNc1c2ccccc2nc2ccccc12)c1cc2ccccc2cc1O,2.7% (inactive)
3,Nc1nc2n(n1)C(c1ccco1)CC(c1ccc(Cl)c(Cl)c1)N2 (stereo not given),-3.07% (inactive)
4,COCCNC(=O)Nc1ccc2nc(-c3ccco3)c(-c3ccco3)nc2c1,15.8% (active)
5,CCOC(=O)N1CCN(C(=O)C2CCN(c3ncnc4c3sc3cccc(F)c34)CC2)CC1,1.39% (inactive)
6,CCOC(=O)N1CCN(C(=O)C2CCCN(c3ncnc4c3sc3cccc(F)c34)C2)CC1 (stereo not given),0.85% (inactive)
7,Cc1ccccc1C(=O)N1CCC(C(=O)Nc2ccc(S(=O)(=O)N(C)C(C)C)cc2)CC1,0.2% (inactive)
8,O=C(c1cn(-c2ccccc2)nc1-c1cc2ccccc2oc1=O)N1CCOCC1,-1.57% (inactive)
9,Cc1ccc(-n2c(SCC(=O)NCc3ccc4c(c3)OCO4)nnc2-c2cccnc2)c(C)c1,0.57% (inactive)
10,CC(=O)NC(c1cccs1)c1cc(Br)c2cccnc2c1O (stereo not given),4.24% (inactive)
11,NS(=O)(=O)c1ccc(CCNC(=O)Nc2ccc(Cl)cc2)cc1,2.08% (inactive)
12,Nc1cc(=O)c2[nH]cnc2[nH]1,0.27% (inactive)
13,CCOc1ccc(-n2c(SCC(=O)NC3CCS(=O)(=O)C3)nnc2-c2cccnc2)cc1 (stereo not given),-0.86% (inactive)
14,CN(C)c1ccc(N/C=C/C(=O)C(F)(F)F)cc1,0.06% (inactive)
15,Cc1ccccc1CN1C[C@@H]2C[C@@H](c3ccc4nsnc4c3)N3CCC[C@@]23C1=O,0.34% (inactive)
16,CCc1ccc(CN(C)C(C)C(=O)Nc2ccc(S(=O)(=O)N3CCCC3)cc2)cc1 (stereo not given),-0.29% (inactive)
17,CN(C(=O)c1ccc(NC(=O)Cc2cccc(NC(=O)C3CCN(C(=O)c4ccccc4)CC3)c2)cc1)C1CC1,-0.72% (inactive)
18,O=C(CNCc1ccco1)Nc1cc(S(=O)(=O)N2CCOCC2)ccc1N1CCCC1,2.49% (inactive)
19,C=C1c2c(Cl)ccc(O)c2C(O)=C2C(=O)[C@]3(O)C(O)=C(C(N)=O)C(=O)[C@@H](N(C)C)[C@@H]3[C@@H](O)C12 (stereo not given in full),14.2% (active)
20,CN(CC(=O)Nc1ccc(F)cc1)CC(=O)Nc1ccc(Cl)c(S(=O)(=O)N2CCOCC2)c1,-1.92% (inactive)
21,COc1cc(C(=S)N2CCOCC2)ccc1O,-0.21% (inactive)
22,CCOc1ccc(CNC(=O)C2CCCN(c3nnc(C)c4c(C)n(-c5ccccc5)nc34)C2)cc1 (stereo not given),-0.63% (inactive)
23,O=C(COc1ccc(S(=O)(=O)NCCc2ccccc2)cc1)N1CCCC1,-1.34% (inactive)
24,C[C@@H]1CN([C@H](C)CO)S(=O)(=O)c2ccc(C#C[C@@H](C)O)cc2O[C@@H]1CN(C)Cc1ccc(-c2ccccc2)cc1,-1.52% (inactive)
25,CC(CCO)Nc1nc2c([nH]1)c(=O)n(C)c(=O)n2C (stereo not given),-2.15% (inactive)
26,O=C(Nc1ccc(S(=O)(=O)Nc2ncccn2)cc1)c1cncc(Br)c1,0.85% (inactive)
27,O=c1ccc2c(-c3ccccc3S(=O)(=O)O)c3ccc(O)c(O)c3oc-2c1O,60.6% (active)
